“And” between values parts separate entries of the source, which are not always exact repeats. Equal values may be shown once. Inconclusive results are not listed. The source made the active and inactive calls. Unless noted, the call rests on the fitted dose curve; in most records, active means well fitted curve in the direction sought with a large enough effect; inconclusive means small, poorly fitted or top-dose-only effect, or another doubt; inactive means no such curve, though single readings can be large; an effect the other way counts as inactive or inconclusive.
Assays:
[1] = biological target: alpha-glucosidase (Oryza sativa, rice) (UniProt Q653V4); assay: Counterscreen for Glucocerebrosidase Inhibitors: qHTS Assay for Rice alpha-Glucosidase at pH 5.0 (AID 997);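 further: 0% = full activity with enzyme and -100% = basal without enzyme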
Method in brief: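 Endpoint fluorogenic assay at pH 5.0: compounds (0.7 nM to 77 uM) titrated against 4 nM rice enzyme and 400 uM 4-MU-alpha-glucoside for 20 min at room temperature; NaOH/glycine stop, read ex 365/em 440 nm, Hill-fitted AC50.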

[2] = qHTS Assay for Lipid Storage Modulators (AID 1519; calls by dose curve; on activity change, negative = inhibition: on the % scale 0 is the no-effect control and ±100 the full control effect); conditions: Drosophila S3 cells, BODIPY lipid droplet/cell ratio, laser cytometry, cells loaded with oleic acid
Method in brief: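 Cells seeded at 5,000 per well were treated with compounds over a concentration series and loaded with oleic acid (400 uM, as added). Lipid droplet fluorescence (488 nm excitation, 500-530 nm channel) was read by laser-scanning cytometry and normalized to 20 uM Triacsin C.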

[3] = biological target: DNA repair nuclease/redox regulator APEX1 (Homo sapiens) (UniProt P27695); assay: qHTS Validation Assay for Inhibitors of the Human Apurinic/apyrimidinic Endonuclease 1 (APE1) (AID 1705; further: potency means the concentration at half of the fitted maximal effect;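 on activity change, negative = inhibition: TAMRA fluorescence gain over two minutes as APE1 cuts a quenched THF abasic duplex; on the % scale 0 is the no-effect control and ±100 the full control effect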)
Method in brief: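 Endonuclease activity of human APE1 is followed as dequenching when the enzyme incises a tetrahydrofuran abasic site in a short duplex labelled 5'-TAMRA/3'-BHQ-2 (50 nM final), after 15 min enzyme–compound preincubation at room temperature.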

[4] = Counterscreen for APE1 Inhibitors: Fluorescent Dye Displacement Validation Assay (AID 1707); further: potency means the concentration at half of the fitted maximal effect;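 on activity change, negative = inhibition: plate controls were ThO with dsDNA and no compound for no effect and ThO without dsDNA for full effect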
Method in brief: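 Endpoint fluorescence read at 480 nm excitation / 540 nm emission; DNA-binding compounds lower signal by displacing 250 nM Thiazole Orange from 50 nM dsDNA containing a tetrahydrofuran abasic site, Tris-HCl pH7.5 buffer with NaCl and MgCl2.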

[5] = biological target: Endonuclease 4 (Escherichia coli (strain K12)) (UniProt P0A6C1); assay: Counterscreen for APE1 Inhibitors: qHTS Validation Assay for Inhibitors of Endonuclease IV (AID 1708); further: on the % scale 0 is the no-effect control and ±100 the full control effect
Method in brief: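 The reaction buffer contained 50 mM Tris-HCl pH 7.5, 50 mM NaCl, 2 mM MgCl2, 1 mM DTT and 0.01% Tween-20. Incision of a 50 nM fluorophore/quencher THF substrate by 2 nM enzyme was measured kinetically.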

[6] = qHTS for differential inhibitors of proliferation of Plasmodium falciparum line 7G8 (AID 1815);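 further: parasite growth measured after three days of incubation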; further: potency means the concentration at half of the fitted maximal effect;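 on activity change, negative = inhibition: plate controls were vehicle wells for no effect and reference inhibitor wells for full effect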
[7] = qHTS for differential inhibitors of proliferation of Plasmodium falciparum line GB4 (AID 1816); conditions: Potency: Plasmodium falciparum GB4 proliferation inhibition;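 further: parasite growth measured after 72 h incubation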; further: potency means the concentration at half of the fitted maximal effect;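 on activity change, negative = inhibition: 0% = vehicle DMSO and -100% = reference inhibitor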
[8] = qHTS for differential inhibitors of proliferation of Plasmodium falciparum line 3D7 (AID 1876); further: potency means the concentration at half of the fitted maximal effect
[9] = qHTS for differential inhibitors of proliferation of Plasmodium falciparum line D10 (AID 1877);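 further: parasites grown with compound for 72 h before DNA staining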; further: potency means the concentration at half of the fitted maximal effect;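 on activity change, negative = inhibition: plate controls were vehicle wells for no effect and reference inhibitor wells for full effect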
[10] = measured here: cell count channel max response
[11] = measured here: lipid channel max response

Sequence of DNA repair nuclease/redox regulator APEX1 (Homo sapiens) (P27695 whole entry, looked up): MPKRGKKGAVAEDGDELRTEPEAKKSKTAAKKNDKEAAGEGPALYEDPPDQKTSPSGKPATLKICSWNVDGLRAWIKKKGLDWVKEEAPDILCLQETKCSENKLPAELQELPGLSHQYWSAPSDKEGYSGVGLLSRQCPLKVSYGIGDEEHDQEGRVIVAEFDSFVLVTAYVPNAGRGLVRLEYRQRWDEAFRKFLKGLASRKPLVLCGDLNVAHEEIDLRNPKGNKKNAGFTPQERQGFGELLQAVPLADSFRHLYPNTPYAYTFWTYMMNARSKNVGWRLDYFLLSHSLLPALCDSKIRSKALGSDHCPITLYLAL

Fc1ccc([C@@H]2CCNC[C@H]2COc2ccc3c(c2)OCO3)cc1
active: Potency [6] 5.62 µM | Potency [7] 5.01 µM | Potency [8] 7.08 µM | Potency [9] 12.6 µM
-18.8%: max response [2, 11]
-19.9%: max response [2, 10]
inactive: outcome [1] | activity change, negative = inhibition ([2]; at 57.5 µM (top of the series)) -0.973% | Potency [3] | Potency [4] | Potency [5]

O=c1c(O)c(-c2ccc(O)c(O)c2)oc2cc(O)cc(O)c12
inactive: outcome [1] | Potency [5]

O=c1[nH]cc(F)c(=O)[nH]1
12.8% and 58.3%: max response [2, 11]
inactive: outcome [1] | activity change, negative = inhibition ([2]; at 57.5 µM (top of the series)) 6.92% and -0.382% | Potency [3] | Potency [4]
3.09% and 58.9%: max response [2, 10]

OCCN(CCO)c1nc(N2CCCCC2)c2nc(N(CCO)CCO)nc(N3CCCCC3)c2n1
inactive: outcome [1] | Potency [5]
active: Potency [6] 2 µM | Potency [7] 2.82 µM | Potency [8] 3.98 µM | Potency [9] 7.94 µM

Cc1cn([C@H]2C=C[C@@H](CO)O2)c(=O)[nH]c1=O
-10.8%: max response [2, 10]
inactive: outcome [1] | activity change, negative = inhibition ([2]; at 57.5 µM (top of the series)) 1.52% | Potency [3] | Potency [4] | Potency [6] | Potency [7] | Potency [8] | Potency [9]
-8.91%: max response [2, 11]

COc1cc2c(c(OC)c1OC)-c1ccc(OC)c(=O)cc1[C@@H](NC(C)=O)CC2
inactive: outcome [1] | Potency [3] | Potency [4]

CCCNCC(O)COc1ccccc1C(=O)CCc1ccccc1 (stereo not given)
14% and 22.1%: max response [2, 11]
8.1% and 22.1%: max response [2, 10]
active: Potency [7] 0.355 µM | Potency [8] 0.891 µM | Potency [9] 2.24 µM
inactive: activity change, negative = inhibition ([2]; at 57.5 µM (top of the series)) 6.61% and -1.46% | Potency [3] | Potency [4]

CN1C2CCC1CC(OC(=O)C(CO)c1ccccc1)C2 (stereo not given)
inactive: Potency [3] | Potency [4] | Potency [8] | Potency [9]

COc1ccc(CCN(C)CCCC(C#N)(c2ccc(OC)c(OC)c2)C(C)C)cc1OC (stereo not given)
inactive: Potency [3] | Potency [4]

CC(COc1ccccc1)N(CCCl)Cc1ccccc1 (stereo not given)
inactive: Potency [3] | Potency [4]

Cn1c(=O)c2[nH]cnc2n(C)c1=O
inactive: outcome [1] | Potency [3] | Potency [5] | Potency [6] | Potency [7] | Potency [8] | Potency [9]

NC(=O)OCC(COC(N)=O)c1ccccc1
inactive: outcome [1] | Potency [3] | Potency [4] | Potency [5] | Potency [6] | Potency [7] | Potency [8] | Potency [9]

O=C(c1ccc(OCCN2CCCCC2)cc1)c1c(-c2ccc(O)cc2)sc2cc(O)ccc12
active: Potency [6] 4.47 µM | Potency [7] 2 µM | Potency [8] 2.82 µM | Potency [9] 3.16 µM
inactive: outcome [1] | Potency [3]

CN(C)C(=O)C(CCN1CCC(O)(c2ccc(Cl)cc2)CC1)(c1ccccc1)c1ccccc1
inactive: outcome [1] | Potency [3] | Potency [4]

COc1ccc2[nH]cc(CCNC(C)=O)c2c1
inactive: outcome [1] | activity change, negative = inhibition ([2]; at 25.7 µM (top of the series)) 1.02% | activity change, negative = inhibition ([2]; at 57.5 µM (top of the series)) 11.3% and -5.62% and 7.48% | Potency [3] | Potency [4] | Potency [5] | Potency [6] | Potency [7] | Potency [8] | Potency [9]

COc1cc2nc(N3CCN(C(=O)c4ccco4)CC3)nc(N)c2cc1OC
active: Potency [6] 7.94 µM | Potency [7] 12.6 µM | Potency [8] 8.91 µM | Potency [9] 10 µM
inactive: Potency [3]

Nc1c2c(nc3ccccc13)CCCC2
active: Potency [6] 10 µM | Potency [7] 10 µM | Potency [8] 8.91 µM | Potency [9] 10 µM
inactive: outcome [1] | Potency [3] | Potency [4] | Potency [5]

Cc1cc(C(C)(C)C)cc(C)c1CC1=NCCN1
inactive: outcome [1] | Potency [3] | Potency [4]

O=C(CCCN1CCC(O)(c2ccc(Cl)cc2)CC1)c1ccc(F)cc1
inactive: outcome [1] | Potency [3] | Potency [4] | Potency [5]

O=C(Nc1ccc([N+](=O)[O-])cc1Cl)c1cc(Cl)ccc1O
inactive: outcome [1] | Potency [3]
active: Potency [4] 3.98 µM | Potency [6] 1 µM | Potency [7] 0.708 µM | Potency [8] 0.794 µM | Potency [9] 1 µM

Cn1ccc2cc3c(cc21)CCN3C(=O)Nc1cccnc1
active: Potency [6] 10 µM | Potency [7] 11.2 µM
inactive: outcome [1] | Potency [3] | Potency [4] | Potency [5]

CN1CCC(=C2c3ccccc3C=Cc3ccccc32)CC1
inactive: outcome [1] | Potency [3] | Potency [4] | Potency [5]
active: Potency [6] 5.01 µM | Potency [7] 8.91 µM | Potency [8] 11.2 µM | Potency [9] 12.6 µM

NC(=O)NO
inactive: outcome [1] | Potency [3] | Potency [4] | Potency [5] | Potency [6] | Potency [7] | Potency [8] | Potency [9]

COc1ccccc1N1CCN(CC(O)COc2cccc3ccccc23)CC1 (stereo not given)
-14.9%: max response [2, 11]
inactive: activity change, negative = inhibition ([2]; at 57.5 µM (top of the series)) 0.0402% | Potency [3]
-17.8%: max response [2, 10]
active: Potency [6] 11.2 µM | Potency [7] 14.1 µM

CC12CC3CC(C)(C1)CC(N)(C3)C2
15.3% and 15.6%: max response [2, 10]
26.5% and 20.5%: max response [2, 11]
active: Potency [6] 11.2 µM | Potency [7] 0.891 µM
inactive: activity change, negative = inhibition ([2]; at 57.5 µM (top of the series)) 7.67% and 1.43% | Potency [3] | Potency [5] | Potency [9]

CC(C)Cc1ccc(C(C)C(=O)O)cc1 (stereo not given)
inactive: outcome [1] | Potency [3] | Potency [4] | Potency [7] | Potency [8] | Potency [9]

COc1cc2nc(N3CCN(C(=O)C4COc5ccccc5O4)CC3)nc(N)c2cc1OC (stereo not given)
inactive: Potency [3] | Potency [4] | Potency [5]
active: Potency [6] 2.24 µM | Potency [7] 3.16 µM | Potency [8] 2.82 µM | Potency [9] 2.51 µM

CN(Cc1cnc2nc(N)nc(N)c2n1)c1ccc(C(=O)N[C@@H](CCC(=O)O)C(=O)O)cc1
inactive: outcome [1] | activity change, negative = inhibition ([2]; at 57.5 µM (top of the series)) 0.2% | Potency [5]
-11.7%: max response [2, 10]
active: Potency [3] 20 µM | Potency [6] 0.126 µM | Potency [7] 0.0398 µM | Potency [8] 0.0708 µM | Potency [9] 0.0398 µM
-9.12%: max response [2, 11]

CC[N+](CC)(CC)CCOc1cccc(OCC[N+](CC)(CC)CC)c1OCC[N+](CC)(CC)CC
inactive: outcome [1] | Potency [3] | Potency [4] | Potency [6] | Potency [7] | Potency [8] | Potency [9]

Cc1ccccc1N1C(=O)c2cc(S(N)(=O)=O)c(Cl)cc2NC1C (stereo not given)
inactive: outcome [1] | Potency [3] | Potency [4] | Potency [7] | Potency [8] | Potency [9]

CC(C)C(=O)Nc1ccc([N+](=O)[O-])c(C(F)(F)F)c1
inactive: outcome [1] | Potency [3] | Potency [4]

— PubChem BioAssay (NCATS)
